Shiga inhibitor: blocks Shiga toxin action in Vero cells; Vero cells, Shiga toxin protein synthesis inhibition reporter; inhibition, % at 38.7 µM; 9.2% of 290,000 active; AID 2315; in the data active = inhibition mostly above about 28%, no sharp cut-off; inactive = mostly below about 43%; also: 0% is about no effect
TbPYK inhibitor: T. brucei pyruvate kinase inhibition; 0.12% of 410,000 active; Potency, µM (top dose mostly 76.8 µM), for the others: at the highest dose activity, negative = inhibition, most hits filed as inhibitors; Q57TT1; TbPYK enzyme, Kinase-Glo Plus ATP luminescence, 45 min; active = well fitted curve in the direction sought with a large enough effect; inconclusive = small, poorly fitted or top-dose-only effect, or another doubt; inactive = no such curve, though single readings can be large; an effect the other way counts as inactive or inconclusive; also: potency is read from the fitted curve at half-maximal effect; % is scaled to controls: 0 for no effect and ±100 for the full control effect; nearly all actives have a fitted effect of over 50% in size
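Glycolytic pyruvate kinase of T. brucei was incubated with substrate, test compound and 130 uM ADP for 45 minutes at room temperature. Luminescent Kinase-Glo Plus signal was measured after 10 minutes.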
NS1 function inh: blocks influenza NS1 protein function | Potency, µM (top dose mostly 46.1 µM), inactives show at the top dose activity, positive = more growth | 0.4% of 270,000 active; also: potency is read from the fitted curve at half-maximal effect; actives are rising curves; nearly all actives have a fitted effect of over 50% in size
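In this qHTS, NS1 from influenza A is expressed in budding yeast, where it slows growth. Cells are switched from glucose to 2% galactose medium (pH 6.0, -URA), treated with compound, and growth recovery is read at OD600.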
CHX counter: counter-screen hit for Shiga toxin inhibitors, cycloheximide; cell reporter, cycloheximide protein synthesis inhibition counterscreen; max response, %; 12% of 300,000 active; AID 2314; in the data active = max response mostly above about 13%, no sharp cut-off; inactive = mostly below about 14%; also: read at 38.3 µM for the half of the compounds with a filed dose; 0% is about no effect
SARS PLP yeast: inhibitors of SARS-CoV papain-like protease in yeast | S. cerevisiae expressing SARS-CoV PLpro, growth rescue | Potency, µM (series often up to 32.9 µM), without a hit: at the highest dose activity, positive = growth rescue, usual class: activators | 0.19% of 330,000 active | AID 485353; also: potency is read from the fitted curve at half-maximal effect; 0% is about no effect; nearly all actives have a fitted effect of over 55% in size
LmPK inh: LmPK (Leishmania mexicana) enzyme inhibition; Q27686; purified LmPK, Kinase-Glo ATP luminescence, 1 h; Potency, µM (doses to about 57.5 µM), for inactives: at the top dose activity change, negative = inhibition, usual class: inhibitors; 0.37% of 290,000 active; AID 1721; active = well fitted curve in the direction sought with a large enough effect; inconclusive = small, poorly fitted or top-dose-only effect, or another doubt; inactive = no such curve, though single readings can be large; an effect the other way counts as inactive or inconclusive; also: potency is read from the fitted curve at half-maximal effect; % is scaled to controls: 0 for no effect and ±100 for the full control effect
Target sequence (Q27686 whole entry, looked up): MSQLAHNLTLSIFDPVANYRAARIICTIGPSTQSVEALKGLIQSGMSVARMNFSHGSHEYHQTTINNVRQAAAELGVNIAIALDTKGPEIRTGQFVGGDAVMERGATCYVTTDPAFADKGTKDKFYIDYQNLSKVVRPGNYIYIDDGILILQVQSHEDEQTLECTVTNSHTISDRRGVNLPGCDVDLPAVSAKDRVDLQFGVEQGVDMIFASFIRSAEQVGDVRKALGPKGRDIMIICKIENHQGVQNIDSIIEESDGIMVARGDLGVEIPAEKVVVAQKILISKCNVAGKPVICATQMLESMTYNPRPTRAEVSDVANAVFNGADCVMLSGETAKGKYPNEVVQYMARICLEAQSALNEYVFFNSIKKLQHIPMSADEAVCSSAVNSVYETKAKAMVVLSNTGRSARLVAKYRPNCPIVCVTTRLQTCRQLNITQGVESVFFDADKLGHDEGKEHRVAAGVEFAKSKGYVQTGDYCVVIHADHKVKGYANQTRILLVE
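0.1 nM LmPK, 0.5 mM PEP, 0.1 mM ADP; 50 mM imidazole pH 7.2, 7 mM MgCl2, 50 mM KCl; 1 h RT. Kinase-Glo luminescence readout, normalized to no-enzyme (full inhibition) and uninhibited wells.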
* = called active by the depositor. Only a selection was taken, and hits are over-represented in it overall. Unless noted, calls follow the shape of the full dose curve.

Cc1ccsc1CNC(=O)C1(C)CCCN1CC(C)C (centres undefined) was read as TbPYK inhibitor 4%.
For COc1cc(C(=O)/C=C/c2cccnc2)ccc1O the results were Shiga inhibitor 27, TbPYK inhibitor -7%, NS1 function inh -1%, CHX counter 16*, SARS PLP yeast -2% and LmPK inh -7%.
Screening Cc1ccccc1OCc1nc2ccccc2[nH]1 returned Shiga inhibitor 62*, TbPYK inhibitor -2%, NS1 function inh -6%, CHX counter 57*, SARS PLP yeast -3% and LmPK inh 18µM*.
Screening COc1ccc(C(=O)NCC2OCCc3ccccc32)c(O)c1 (centres undefined) returned Shiga inhibitor 47*, TbPYK inhibitor 6%, NS1 function inh -68%, CHX counter 23*, SARS PLP yeast -7% and LmPK inh -13%.
For COc1ccc(CCNC(=O)Cc2c(C)c3c(cc(C)c4c(C)coc43)oc2=O)cc1 the results were TbPYK inhibitor -4%.
For CCOC(=O)C(NC(=O)c1cccc(Cl)c1)(OCc1ccccc1)C(F)(F)F (centres undefined) the results were Shiga inhibitor active, TbPYK inhibitor 1%, NS1 function inh -19%, CHX counter 20*, SARS PLP yeast -1% and LmPK inh -2%.
CC(C)c1nnc(NC(=O)Cc2ccc(Br)cc2)s1 was read as Shiga inhibitor -11, TbPYK inhibitor -6%, NS1 function inh 2%, CHX counter -2, SARS PLP yeast 9% and LmPK inh -4%.
For COc1ccccc1C(=O)n1nc(-c2ccccc2)nc1NCc1ccco1 the results were Shiga inhibitor 46, TbPYK inhibitor 0%, NS1 function inh -132%, CHX counter 21*, SARS PLP yeast -34% and LmPK inh 2%.
COc1ccc(CCc2nnc(CCC(=O)NCc3cc(C(C)C)no3)o2)cc1 was read as Shiga inhibitor 80*, TbPYK inhibitor -2%, NS1 function inh -5%, CHX counter 35*, SARS PLP yeast 0% and LmPK inh -15%.
For O=S(=O)(Cc1ccccc1)C(CCCc1ccccc1)S(=O)(=O)Cc1ccccc1 the results were TbPYK inhibitor 28%.
Screening COc1cc(C(C)=O)ccc1OCc1nnc(-c2ccccc2Br)o1 returned Shiga inhibitor 60*, TbPYK inhibitor 0%, NS1 function inh -8%, CHX counter 16*, SARS PLP yeast -4% and LmPK inh 3%.
O=C(COC(=O)c1ccc(F)cc1Cl)NC1CCS(=O)(=O)C1 (centres undefined) was read as TbPYK inhibitor 0% and SARS PLP yeast -2%.
Cc1nn(-c2ccccc2)c(C)c1/C=C/C(=O)OCC(=O)NC1CCS(=O)(=O)C1 (centres undefined) was read as Shiga inhibitor 22, TbPYK inhibitor 2%, CHX counter 16*, SARS PLP yeast 4% and LmPK inh 0%.
`CC(=O)c1ccc(Oc2cc(C)nc(N3CCOCC3)n2)cc1` gave Shiga inhibitor 20, TbPYK inhibitor 3%, NS1 function inh -3%, CHX counter 13*, SARS PLP yeast 6% and LmPK inh 2%.
For COc1ccccc1/C=C1\SC(=S)N(CCC(=O)NCCc2ccc(O)cc2)C1=O the results were Shiga inhibitor 10, TbPYK inhibitor 5%, NS1 function inh 17%, CHX counter 21*, SARS PLP yeast -3% and LmPK inh 4%.
COc1ccc([C@@H]2[C@@H]3C(=O)N(C(C)(C)C)C(=O)[C@@H]3[C@]3(Cc4ccccc4)C(=O)N(c4ccc(OC)cc4)C(=O)N23)cc1 was read as TbPYK inhibitor 1% and SARS PLP yeast 7%.
Screening COc1ccc(C2CC(c3ccccc3)=NN2C(=O)CSc2nnnn2-c2cccc(C)c2)cc1 (centres undefined) returned TbPYK inhibitor 1%.
CCOC(=O)C1(Cc2cccc(Cl)c2)CCCN(C(=O)CCSC)C1 (centres undefined) was read as Shiga inhibitor 29, TbPYK inhibitor 1%, NS1 function inh -21%, CHX counter 22*, SARS PLP yeast 1% and LmPK inh -3%.
`CC(=O)Nc1ccccc1-c1ccc(C)o1` gave Shiga inhibitor 16, TbPYK inhibitor 0%, NS1 function inh -5%, CHX counter 16*, SARS PLP yeast 5% and LmPK inh 3%.
For c1ccc(-n2c(-c3cccs3)nc3nc4ccccc4nc32)cc1 the results were Shiga inhibitor -6, TbPYK inhibitor -5%, NS1 function inh 8%, CHX counter -4, SARS PLP yeast -7% and LmPK inh 0%.
`O=C(Nc1ccc(F)cc1)C1COc2ccccc2O1` (centres undefined) gave Shiga inhibitor 39, TbPYK inhibitor 5%, NS1 function inh -1%, CHX counter 20*, SARS PLP yeast -2% and LmPK inh 0%.
For Cc1ccc(CNCC(O)(c2ccccc2)c2ccc(Cl)cc2)cc1 (centres undefined) the results were Shiga inhibitor 9, TbPYK inhibitor -2%, CHX counter -1, SARS PLP yeast 2% and LmPK inh 10%.
Cc1cc(C)cc(OCC(=O)NNC(=O)C2CCCO2)c1 (centres undefined) was read as Shiga inhibitor 28, TbPYK inhibitor 4%, CHX counter 6, SARS PLP yeast 1% and LmPK inh -8%.
For Cc1ccc2[nH]c3c(NCc4ccccc4)ncnc3c2c1 the results were Shiga inhibitor 80*, TbPYK inhibitor -2%, NS1 function inh -2%, CHX counter 39*, SARS PLP yeast -3% and LmPK inh 1%.
`S=C(Nc1ccc2nsnc2c1)N1CCCC1` gave Shiga inhibitor 89*, TbPYK inhibitor -8%, NS1 function inh 7%, CHX counter 46*, SARS PLP yeast -2% and LmPK inh inconclusive.
For Cc1ccccc1CC(=O)NCC1CCCCC1 the results were Shiga inhibitor 19, TbPYK inhibitor -1%, NS1 function inh 13%, CHX counter 5, SARS PLP yeast -2% and LmPK inh 2%.
`C=CCn1c(SCc2csc(-c3ccc(Cl)cc3)n2)nnc1-c1ccccc1OC` gave Shiga inhibitor 31, TbPYK inhibitor -14%, NS1 function inh 2%, CHX counter 2, SARS PLP yeast 5% and LmPK inh 4%.
Screening Cc1nn(Cc2ccc(F)cc2)c(Cl)c1/C=N/NC(=O)c1cccnc1 returned Shiga inhibitor 22, TbPYK inhibitor 5%, NS1 function inh -9%, CHX counter 5, SARS PLP yeast 7% and LmPK inh 0%.
Screening O=C(NC(=S)Nc1cccc(Cl)c1N1CCCCC1)c1ccco1 returned Shiga inhibitor 43, TbPYK inhibitor -4%, NS1 function inh 8%, CHX counter 2, SARS PLP yeast -19% and LmPK inh 0%.
For Cc1ccccc1-n1c([C@@H]2C[C@H]2c2ccccc2)n[nH]c1=S the results were Shiga inhibitor -9, TbPYK inhibitor inconclusive, NS1 function inh 3%, CHX counter -2, SARS PLP yeast 0% and LmPK inh 11µM*.
Screening O=[N+]([O-])c1ccc(-c2nnc(S)n2-c2ccccc2)cc1 returned NS1 function inh 10%, CHX counter 28*, SARS PLP yeast -3% and LmPK inh 7%.
Screening CCOc1ccc(NC(=O)c2ccc(NC(=O)c3ccc(NC(N)=O)cc3)cc2)cc1 returned TbPYK inhibitor 3% and SARS PLP yeast 30%.
